Sampled rows, rich in hits. Any-hit rate of the full collection: about 2.5%.
aDG glyco act: activators of alpha-DG glycosylation, primary screen, uHTS, Pro5-aDG cells, AlphaScreen; alpha-DG glycosylation AlphaScreen (IIH6); 0% Pro5, 100% B10-LARGE cell signal; activation, % at 10 µM; hit rate 0.22% among 360,000;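 active = activation of at least 8% versus controls, or a plate z-score of at least 8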;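 also: Pro5 are CHO cells carrying HIG-tagged alpha-DG that lacks glycosylation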
DYRK1A inh: rat Dyrk1A kinase inhibitors, primary screen, biochemical, single point, plate reader. Dual specificity tyrosine-phosphorylation-regulated kinase 1A (Rattus norvegicus), Q63470. ADP-Glo luminescence, NFATc1 peptide. inhibition, % at 12.5 µM. hit rate 0.43% among 310,000. AID 504441, 2011; in the data active = inhibition above about 50%
HSF1 activator: HSF-1 activators, primary screen, NIH3T3-HGL cells, MG132 stress, luminescence, single point; hit rate 1.7% among 300,000; NIH3T3-HGL HSF-1 luciferase reporter, 8 h; 100% = twice DMSO control signal; AID 504408, 2011; activation, % at 9 µM;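 active = mean replicate activation of at least 50% with a set share of replicates each reaching 50%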
HSF1 inh: HSF1 inhibitors in luciferase reporter cells, primary screen, cell-based, NIH3T3, luminescence; AID 2098, 2009; activity change, negative = inhibition, % at 7.5 µM (by protocol); NIH3T3-HGL HSE-luciferase, MG132-induced, luminescence 8 h; stronger effect = lower value; hit rate 0.77% among 300,000;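 active = more than half of replicate wells show activity change below -50%, luminescence cut by over half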;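 also: luciferase reports HSF-1 transcriptional activity via heat shock element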
NPR2 activator: human GC-B receptor activators, primary screen, HEK293 GC-B cells, cGMP TR-FRET, EC30 CNP; Atrial natriuretic peptide receptor 2 (Homo sapiens), P20594; 0% at EC30 CNP, 100% saturating CNP; activation, % at 10 µM; hit rate 0.11% among 370,000;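 active = activation at 10 µM reaching about 35% in either raw or pattern-adjusted values, limit read from the data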
NPR1 activator: GC-A stimulated cGMP production enhancers – HEK293 GC-A cells, cGMP TR-FRET, EC30 ANP, primary screen | AID 1671463, 2021 | activation, % at 10 µM | 0% at EC30 ANP, 100% saturating ANP | hit rate 0.14% among 370,000 | Atrial natriuretic peptide receptor 1 (Homo sapiens), P16066; in the data active = activation above about 40%
Target sequence (P16066 whole entry, looked up): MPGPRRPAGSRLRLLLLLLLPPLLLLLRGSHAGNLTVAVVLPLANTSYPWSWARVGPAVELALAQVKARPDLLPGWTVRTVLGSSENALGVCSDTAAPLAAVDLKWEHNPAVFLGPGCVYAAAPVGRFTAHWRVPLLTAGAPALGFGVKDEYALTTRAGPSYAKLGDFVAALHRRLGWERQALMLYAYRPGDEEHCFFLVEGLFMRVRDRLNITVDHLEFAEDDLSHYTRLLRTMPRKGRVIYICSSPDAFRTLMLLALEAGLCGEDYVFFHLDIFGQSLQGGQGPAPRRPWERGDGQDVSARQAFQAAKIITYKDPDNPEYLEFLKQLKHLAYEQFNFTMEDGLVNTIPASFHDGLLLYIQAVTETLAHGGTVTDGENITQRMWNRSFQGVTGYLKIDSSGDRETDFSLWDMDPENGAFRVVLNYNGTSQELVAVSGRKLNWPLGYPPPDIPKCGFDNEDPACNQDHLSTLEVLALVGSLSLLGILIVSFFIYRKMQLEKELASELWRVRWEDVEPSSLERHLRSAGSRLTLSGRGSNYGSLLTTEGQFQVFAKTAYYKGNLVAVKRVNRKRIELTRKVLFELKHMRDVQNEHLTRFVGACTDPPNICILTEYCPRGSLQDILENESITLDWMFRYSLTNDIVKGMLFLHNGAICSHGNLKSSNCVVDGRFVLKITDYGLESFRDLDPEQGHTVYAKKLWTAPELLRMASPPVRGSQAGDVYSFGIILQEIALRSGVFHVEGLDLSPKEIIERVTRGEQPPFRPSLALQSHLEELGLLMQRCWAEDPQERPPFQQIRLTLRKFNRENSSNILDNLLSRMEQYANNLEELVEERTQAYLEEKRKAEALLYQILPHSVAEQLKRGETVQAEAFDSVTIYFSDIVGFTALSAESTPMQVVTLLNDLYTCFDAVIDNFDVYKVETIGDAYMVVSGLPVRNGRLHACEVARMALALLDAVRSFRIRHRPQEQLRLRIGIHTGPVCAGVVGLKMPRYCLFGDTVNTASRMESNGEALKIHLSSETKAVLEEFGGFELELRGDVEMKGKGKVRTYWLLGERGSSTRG
Large screens that a line does not name were inactive.

CCCc1[nH]nc2c1C(c1cccc(OC)c1)C(C#N)=C(N)O2 (stereo unspecified)	none
CCN(CC)S(=O)(=O)c1ccc(N2CC(C(=O)NCCc3ccc(Cl)cc3)CC2=O)cc1 (stereo unspecified)	none (no result: DYRK1A inh, HSF1 activator, HSF1 inh)
O=c1[nH]c(CSc2ncc(C(F)(F)F)cc2Cl)nc2ccccc12	HSF1 activator 63.5
O=C(CCC1CCCN(C(=O)c2cc3ccccc3o2)C1)NCc1ccc(F)c(F)c1 (stereo unspecified)	HSF1 activator 52 (no result: DYRK1A inh)
Oc1ccc(/C=N/N(c2ccccc2)c2ccccc2)cc1O	HSF1 activator 82.6
NCCCC(=O)O	HSF1 inh -70
S=C(NCc1ccccc1)NCc1ccco1	HSF1 activator 56.2
COc1ccc(N(CC(=O)NCCC2=CCCCC2)S(=O)(=O)c2ccccc2)cc1OC	none
O=C(O)CSc1cc(NS(=O)(=O)c2ccc(Cl)cc2)c2ccccc2c1O	aDG glyco act 3.8
CC(NC(=O)COC(=O)CCC(=O)c1ccc(F)cc1)c1ccccc1 (stereo unspecified)	none (no result: HSF1 activator, HSF1 inh)
COc1cccc(/C=N/NC(=S)NC2CC3CC2C2C=CCC32)c1O (stereo unspecified)	HSF1 activator 105
CCN(CC)CCn1nc2c3c(cccc3c1=O)-c1ccccc1-2	HSF1 activator 173
Cc1nn(C(C)(C)C)c(C)c1/C=N/OC(=O)Nc1ccc(Cl)cc1	HSF1 inh -92
CCOc1ccc(/C=C/C(=O)C(C(N)=O)=C2SCCS2)cc1	HSF1 activator 74.9
Cc1cc(Cl)ccc1NC(=O)CN1C(=O)NC2(CCCC2)C1=O	none
COc1ccc(C(=O)Nc2ccc(S(=O)(=O)Nc3cc(C)nc(C)n3)cc2)cc1OC	none
COC(=O)/C=C1/N/C(=N\c2nc(C)cc(C)n2)N(c2ccc(C)c(C)c2)C1=O	HSF1 activator 91
NC(=O)NC[C@@H]1CC[C@@H](Cc2ccc(-c3ccccc3)cc2)O1	none (no result: HSF1 activator, HSF1 inh, NPR2 activator, NPR1 activator)
Cn1nc(C(=O)Nc2ccc(S(=O)(=O)Nc3ncccn3)cc2)ccc1=O	none
C=CCSc1nnc(-c2cccc3ccccc23)o1	none (no result: HSF1 activator, HSF1 inh)
COc1ccccc1N1CCN(S(=O)(=O)c2ccc(-c3ccc(=O)[nH]n3)o2)CC1	none (no result: DYRK1A inh)
CC(=O)NC(c1ccccc1)c1cc(Cl)c2cccnc2c1O (stereo unspecified)	HSF1 inh -83
OCc1cn(-c2ccccc2)nc1-c1cc2ccccc2o1	HSF1 activator 62.7
COCCNC(=S)N(CCc1c(C)[nH]c2ccc(F)cc12)Cc1ccco1	HSF1 activator 53
NS(=O)(=O)c1ccc(CCNCC#Cc2ccccc2)cc1	HSF1 inh -71 (no result: DYRK1A inh)
CN(C)CCCNC(=O)CCC1CCCCC1	none
Cc1nn(-c2cccc(Cl)c2)c2c1C(c1ccncc1)C(C#N)=C(N)O2 (stereo unspecified)	HSF1 activator 82
CCOc1ccc(C(=O)Nc2ccc3c(c2)OCCO3)cc1	HSF1 activator 118
Cc1cc(/C=C2/C(=O)N(C)C(=S)N2C)ccc1N1CCCC1	HSF1 activator 74
Cn1cc(Cl)c(C(=O)Nc2nc3ccc([N+](=O)[O-])cc3s2)n1	none
CN(C)CCN(C(=O)/C=C/c1cccs1)c1nc2ccc(Br)cc2s1	none
CC(C)CN1CCC(=O)N(CCSc2ccccc2)CC1	none
COC(=O)c1cccc(NC(=S)N2CCN(C)CC2)c1	none
Fc1ccc(-c2csc3ncnc(N4CCN(Cc5ccccc5)CC4)c23)cc1	none
COC(=O)CSc1nc(N)c(C#N)c(CC(C)C)c1C#N	none
CCCCCCCN(C(=O)CCl)c1ccccc1C	HSF1 activator 93.8
CCOC(=O)Cn1nc(C)c(NC(=O)COc2ccc([N+](=O)[O-])cc2)c1C	HSF1 inh -53 (no result: DYRK1A inh)
Cc1ccc(NC(=O)Cn2c([N+](=O)[O-])cnc2C)cc1	none
ONC(=Nc1ccc(Cl)cc1)c1ccc(Cl)cc1	HSF1 activator 55
CCCN1C(=O)S/C(=C\c2ccc(N3CCOCC3)o2)C1=O	HSF1 activator 93
COc1ccccc1N1CCN(CCN(C(=O)c2ccc(F)cc2)c2ccccn2)CC1	none (no result: HSF1 activator, HSF1 inh)
O=C(N/N=C/C(Br)=C/c1ccccc1)c1cccnc1	HSF1 activator 82
c1ccc(Cn2ccc(-c3cnc(-c4ccccc4)s3)n2)cc1	HSF1 activator 74
CCOc1ccc(N2CC(C(=O)Nc3ccc4c(c3)OCCO4)CC2=O)cc1 (stereo unspecified)	HSF1 inh -65
O=C(Cc1ccc(Cl)cc1)c1ccc(O)cc1	HSF1 activator 52
S=C(NCc1ccco1)Nc1ccc(Br)cc1Cl	HSF1 activator 199.1
COc1ccc(CN2CCC(N(CCc3ccccc3)Cc3ccccc3)CC2)c(OC)c1	none
CCOc1ccc(C(=O)N(Cc2ccc(OC)cc2)Cc2cc3cc(OC)ccc3[nH]c2=O)cc1	HSF1 activator 65
Cc1cc(/C=C(/C#N)c2nc3ccccc3[nH]2)c(C)n1-c1cccc([N+](=O)[O-])c1	none
CCOc1cc(/C=C/C(=O)c2ccc3c(c2)OCCO3)ccc1OCC(=O)N(C)C	HSF1 activator 68
N#CC1=C(N)NC(SCC(=O)Nc2ccccc2)=C(C#N)C12CCCCC2	HSF1 activator 71
COc1cc(C=C(C#N)c2ccc([N+](=O)[O-])cc2)ccc1O	none (no result: DYRK1A inh, HSF1 activator, HSF1 inh)
CCN1C(=S)N[C@@H](c2ccccc2)C(C(=O)OC)=C1C	NPR2 activator 46
Cc1ccc(NC(=S)N=Nc2c(O)n(C)c3ccc(S(=O)(=O)N4CCOCC4)cc23)cc1	HSF1 activator 58
CCOC(=O)c1ccc2nc(NC(C)=O)sc2c1	HSF1 activator inconclusive
COc1cccc(C=NCC(C)N=Cc2cccc(OC)c2O)c1O (stereo unspecified)	none
COC(=O)c1c(NC(=O)c2nc3ccccc3s2)sc2c1CCN(C(C)=O)C2	none (no result: HSF1 activator, HSF1 inh, NPR2 activator, NPR1 activator)
CCS(=O)(=O)c1ncc(Cl)c(C(=O)Nc2ccccc2OC)n1	HSF1 activator 490
C=CCC1(C(=O)NCCO)CCN(C(=O)OC(C)(C)C)CC1	HSF1 inh -84
CC(=O)c1ccc(CCCc2ccc(C(C)=O)cc2)cc1	none (no result: HSF1 activator, HSF1 inh)
Cc1cc(NC(=O)CSc2nnc(Cc3ccccc3)n2C)no1	none
O=C(NC1=C(Nc2ccc(F)cc2)C(=O)c2ccccc2C1=O)c1ccc(Cl)cc1	aDG glyco act 5.4
CCN(C(=O)CC(C)C)c1nnc(Cn2nnc3ccccc32)s1	none (no result: HSF1 activator, HSF1 inh)
O=C(C#Cc1ccccc1)Nc1ccccc1F	HSF1 activator 106
